The values that follow come from PubChem BioAssay (NCI).

Molecules are shown by their SMILES. This is part of a sample that, as a whole, favours compounds with a hit. Of some 83,000 tested, about 20% had one in any assay.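 Growth was measured after 48 h exposure to one concentration of compound in 96-well plates. Values under 10 count as active.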 The source made the active and inactive calls.

The test system of the test is KM12 colon. Nature of the test: NCI-60 one-dose screen, 48 h (100 = growth as untreated, 0 = no growth, -100 = all killed). As to conditions: 10 µM unless noted.
For `CC(C)(CO)N(CCO)CCO`, the growth was 106% (inactive).
With `CCCCCCCCn1ccc2cc(NC(=O)Cn3cc(CN4CCCCCC4)nn3)ccc21`, the growth was -27.8% (active).
The value for `COc1cc2cc(Oc3ccc(NC(=O)Nc4ccccc4)cc3)c(C)nc2cc1OCCN1CCCCC1` was 42.4% (inactive); that for `CN1CCN(CCCOC(=O)c2c3c(n4ccccc24)C(=O)c2ncccc2C3=O)CC1` was 17.5% (inactive); that for `Cc1ccc2[nH]c(-c3ccc(S(C)(=O)=O)cc3)c(/C=N/N=C(N)N)c2c1` was 46.1% (inactive).
For `COc1ccc(C/C(C)=C(\c2ccc(O)cc2)c2ccc(OCCN3CCCC3)cc2)cc1` the value was 106% (inactive); for `CC1(C)C2CC=C(/C=N/NC(=O)C3CCC(=O)N3)C1C2` (stereo not given), 106% (inactive); for `COc1ccc2cc(-c3ccc(-c4ccc(C(=N)N)s4)s3)ccc2c1`, -14.5% (active).
For `Cc1nc2sc(C(=O)Nc3ccccc3)c(N)c2cc1C(=O)/C=C/c1ccccc1` the value was -42.1% (active); for `O=C1/C(=C/c2ccc(C(F)(F)F)cc2)COc2ccc(O)cc21`, 52.2% (inactive).
Regarding `Cc1[nH]c(C(=O)Nc2ccc(C(N)=O)cc2NC(C)C)c(Cl)c1Cl`, the growth was 98.9% (inactive).
For `Oc1c(CN2CCCC2)cc(COCc2ccccc2)c2cccnc12` the value was 28.7% (inactive).
For `CCCCCCCC/C=C\CCCCCCCCOc1ccccc1CC(=O)NCC[N+]1(C)CCCCC1` the value was 22.5% (inactive); for `O=C1Nc2ccc(F)cc2/C1=C\c1nc(-c2ccccc2F)n2ccccc12`, 97.2% (inactive).
As to `CN(C)Cc1ccc(C(=O)Nc2ccc3ncnc(Nc4ccc(Oc5cccc(F)c5)c(Cl)c4)c3c2)cc1`, the growth was -5.02% (active).
For the compound `CCNC(=O)Oc1ccc(/C(=C(/C)Cc2ccc(OC)cc2)c2ccc(OCCN3CCCC3)cc2)cc1`, the growth is 71.5% (inactive).
The value for `Cc1cscc(C)c1=S` was 104% (inactive).
As for `CC(=O)N/C(=C1/OC(C(O)C(O)C(O)CO)CN1C)[P+](c1ccccc1)(c1ccccc1)c1ccccc1` (stereo not given), the growth is 103% (inactive).
The value for `COC(=O)c1c2c(n3ccc(C)cc13)C(=O)c1ccccc1C2=O` was 59.4% (inactive); that for `COc1cc2nc(Nc3cccc(F)c3)nc(Nc3cc(C)[nH]n3)c2cc1OC` was -69.2% [20 µM] (active); that for `CC1=CCC[C@@H]2C1(C)CC[C@H](C)[C@@]2(C)CC1=CC(=O)C(SC(C)(C)C)=CC1=O` (stereo not given in full) was 93.1% (inactive).
The value for `O=C(/C=C/c1cccc(Cl)c1)c1cccc(OCCCCOc2cccc(C(=O)/C=C/c3cccc(Cl)c3)c2)c1` was 70.5% (inactive); that for `CCCNc1nc2ccccc2c2c(=O)c3cccc(Cl)c3sc12` was 90.4% (inactive); that for `COc1cccc(Nc2ccnc3[nH]c4ccc([N+](=O)[O-])cc4c23)c1` was 27.2% (inactive).
The value for `CCOC(=O)CSc1nc2sc3c(c2c(=O)n1-c1ccc([N+](=O)[O-])cc1)CCCCC3` was 89.7% (inactive).
`COc1cccc2c(N=NC(=O)c3ccc(S(N)(=O)=O)cc3)c(O)[nH]c12`: the growth was 101% (inactive).
The value for `Clc1nccc2c(-c3csc(-c4c[nH]c5ccccc45)n3)c[nH]c12` was 47.5% (inactive); that for `COc1cc(/C=N/Nc2ccccc2F)cc(OC)c1OC` was 86.3% (inactive); that for `COc1ccc2c(c1)c(-c1nc(-c3cn(C)c4ncccc34)cs1)cn2CCO` was 49.5% (inactive).
The value for `CS(=O)(=O)Cc1cnc(C2OCCO2)s1` was 88.9% (inactive); that for `COc1ccc(Nc2ncc(C(N)=O)c(NCCCNC(=O)C3CCC3)n2)cc1` was 29.3% (inactive).
The value for `N#C/C(=C\c1ccc(-c2ccc(Cl)cc2)o1)c1ccc(Cl)cc1` was 88.9% (inactive).
For `COc1cc(C(=O)/C=C/c2c(-c3cccs3)nc3ccccn23)cc(OC)c1OC`, the growth is -25.6% (active).
For `Fc1ccc(CNc2c3ccccc3nc3ccccc23)cc1` the value was 28.3% (inactive); for `COc1cc(Nc2c3ccc(Cl)cc3nc3ccc(OC)cc23)c2ncccc2c1`, 39.3% (inactive).
For `COc1cc(C2Cc3ncccc3-c3[nH]c(=O)c4cccnc4c32)cc(OC)c1OC` (stereo not given) the value was 23% (inactive).
For `CCc1ccc(CCC(=O)Nc2ncc(Cc3ccc(Cl)cc3)s2)o1` the value was 21.6% (inactive); for `N#Cc1c(-c2ccccc2)nc2c(c(-c3ccccc3)nn2-c2ccccc2)c1-c1ccc(N2CCOCC2)cc1`, 95.7% (inactive).
On to `COc1ccc(NC(=O)c2ccc(C(=O)Nc3ccc(OC)cc3OC)cc2)c(OC)c1`, for which the growth was 103% (inactive).
The value for `CCN=C1C=CC(=C(c2ccc(N(C)C)cc2)c2ccc(N(C)C)cc2)c2ccccc21` was -86.1% (active).
